Compounds with a hit are over-represented: about 1.8% of the library has one in this group of screens.
Cardio protect: cardioprotection against H2O2-induced cell death, primary screen, uHTS, H9c2 cells, ATPLite luminescence; H9c2 cardiomyocytes, H2O2 injury protection, 2 h; protection from H2O2 cell death, % at 20 µM; actives 0.63% (n = 360,000); AID 588492, 2011;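 active means compounds giving at least 50% protection of heart cells from peroxide-induced death in the single-dose screen, raw or plate-pattern-corrected value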
GRK2 aptamer HTS: compounds blocking aptamer binding on GRK2 – biochemical, human GRK2, bead flow cytometry, HTS, primary screen; Beta-adrenergic receptor kinase 1 (Homo sapiens), P25098; inhibition of aptamer binding, % at 10 µM; FAM-aptamer displacement from GRK2; actives 0.59% (n = 330,000); AID 488847, 2010;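 active means inhibition of aptamer binding above 40%, roughly 3 SD of noise, on plates passing a quality check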;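 further: median bead fluorescence of bound FAM aptamer so fluorescent compounds give negative values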
Target sequence (P25098 whole entry, looked up): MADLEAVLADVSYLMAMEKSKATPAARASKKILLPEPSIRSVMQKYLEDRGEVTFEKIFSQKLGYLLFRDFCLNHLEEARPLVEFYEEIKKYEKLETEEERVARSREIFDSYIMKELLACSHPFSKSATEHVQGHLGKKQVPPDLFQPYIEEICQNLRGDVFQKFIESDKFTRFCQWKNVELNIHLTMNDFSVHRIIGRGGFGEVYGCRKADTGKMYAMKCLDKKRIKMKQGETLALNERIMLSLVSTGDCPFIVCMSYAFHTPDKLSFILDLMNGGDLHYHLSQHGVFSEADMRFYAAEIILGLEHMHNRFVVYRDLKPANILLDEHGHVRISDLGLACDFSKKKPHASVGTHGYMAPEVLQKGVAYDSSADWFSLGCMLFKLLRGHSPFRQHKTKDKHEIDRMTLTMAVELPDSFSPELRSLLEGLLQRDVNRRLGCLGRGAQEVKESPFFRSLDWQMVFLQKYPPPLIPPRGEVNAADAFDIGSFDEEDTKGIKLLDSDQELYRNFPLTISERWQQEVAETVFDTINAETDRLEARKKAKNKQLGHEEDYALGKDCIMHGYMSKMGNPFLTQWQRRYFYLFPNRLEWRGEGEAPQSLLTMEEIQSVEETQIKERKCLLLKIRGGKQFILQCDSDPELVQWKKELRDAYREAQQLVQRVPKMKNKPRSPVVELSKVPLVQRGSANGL
Neddyl block: inhibitors of cullin neddylation, primary screen, biochemical, TR-FRET, uHTS, NAE and Ubc12; inhibition, % at 25 µM; actives 0.58% (n = 360,000); in the data active means inhibition above about 36%
HDAC3 inh: HDAC3 deacetylase inhibitors, primary screen, biochemical, fluorescence, cell-free homogeneous | Histone deacetylase 3 (Homo sapiens), O15379 | recombinant HDAC3, fluorogenic peptide/trypsin coupled | inhibition, % at 8.3 µM | actives 0.15% (n = 320,000); in the data active means inhibition above about 26%, passing the limit was not always enough; inconclusive means no clear call, values can overlap the other calls
Hits are given with their value; i = inactive; ? = inconclusive; nt = no result given.

SMILES	Cardio protect	GRK2 aptamer HTS	Neddyl block	HDAC3 inh
CCn1nc(C)c(/C=N/NC(=O)c2ccc3c(c2)c(C)c(C)n3Cc2ccccc2)c1C	i	i	40.0	i
Cc1cccc(NCc2ccc(O)c3ncccc23)c1	58.2	i	i	i
CN(CC(=O)Nc1cccc(F)c1)C(=O)c1ccc(OCc2ccccc2)cc1	i	i	i	i
O=C(N/N=C/c1ccccc1)c1cc[n+]([O-])cc1	i	i	i	i
COc1cccc(/C=N/NC(=O)CN2CC(c3ccccc3)CC2=O)c1O (stereo not drawn)	56	i	i	i
CN(Cc1ccco1)c1ncnc2ccc(-c3ccoc3)cc12	i	i	38.9	i
CCOC(=O)CC(NC(=O)Cc1cccs1)c1ccccc1Cl (stereo not drawn)	i	i	i	i
CCOC(=O)c1c2ccc(OCC(=O)N/N=C/c3ccc(C)cc3)cc2n2ccccc12	54	i	nt	i
CN(C)/C=N/c1nc2nccc(-c3ccccc3)n2n1	i	i	nt	i
Cc1ccc(S(=O)(=O)Nc2ccc(O)c3ncccc23)cc1	52	i	i	?
CCCC(=O)NC(c1ccco1)c1cc([N+](=O)[O-])c2cccnc2c1O (stereo not drawn)	55.0	i	i	i
Cn1nnnc1SCC1=C(C(=O)O)N2C(=O)C(NC(=O)C3CC3c3ccccc3)C2SC1 (stereo not drawn)	i	i	i	i
O=C(COc1coc(CN2CCN(c3ccc(F)cc3)CC2)cc1=O)Nc1ccccc1	i	i	i	nt
CCN(CC(O)Cn1c2ccccc2c2ccccc21)S(=O)(=O)c1ccc(F)cc1 (stereo not drawn)	i	i	i	30.2
Cc1ccc(-c2cc(C(F)F)n3ncc(C(=O)N4CCN(c5ccccn5)CC4)c3n2)cc1	i	i	i	i
O=C(O)CCn1c(-c2ccccc2)cc2ccccc21	i	i	49.8	i
Cc1nn(-c2ccccc2)c(C)c1C(=O)OCC(=O)N1c2ccccc2NC(=O)C1(C)C	99	i	i	i
CCc1ccc(OC(=O)Cc2ccc(OC)c(S(=O)(=O)N3CCOCC3)c2)cc1	i	i	i	i
CC(Oc1ccc(Br)cc1)C(=O)Nc1nc(-c2ccccn2)cs1 (stereo not drawn)	49	i	i	i
Cc1c(Cl)cccc1NC(=O)CNC(=O)CCCc1nc2ccccc2c(=O)[nH]1	i	nt	i	nt
O=C(COC(=O)CCSc1ccccc1)NCc1ccccc1	i	i	i	i
CC(C)CC(=O)Nc1ccc(C(=O)COC(=O)Cc2n[nH]c(=O)c3ccccc23)cc1	72	i	i	i
CN(C)CC(C(=O)c1ccccc1)c1ccccc1 (stereo not drawn)	i	i	i	i
Cc1sc2nc(SCC(=O)N(C)C)[nH]c(=O)c2c1C	73	i	i	i
CCOC(=O)C1CCN(C(=O)CCC(=O)NNc2nc3ccccc3c3nc(C)nn23)CC1	i	i	i	i
SMILES	Cardio protect	GRK2 aptamer HTS	Neddyl block	HDAC3 inh
CCOc1ccccc1N1CC(C(=O)Nc2ccc3c(c2)OCCO3)CC1=O (stereo not drawn)	i	i	i	i
CC1(C)Cc2c(C#N)c(NCCO)nc(-c3ccco3)c2CO1	i	i	39	i
Cn1c(=O)cc(OCC(=O)NCCCN2CCN(c3ccccc3F)CC2)c2ccccc21	i	i	i	i
COc1ccccc1-n1c(SCC(=O)NCc2ccc3c(c2)OCO3)nc2cc([N+](=O)[O-])ccc21	107	i	i	i
O=C(Nc1cccs1)OCCN1CCN(Cc2ccccc2)CCC1=O	i	i	i	i
COc1ccc(/C=N/NC(=O)CSc2nnc(C)n2-c2ccccc2)c(OC)c1OC	i	i	i	i
CCCCCCCCOC(=O)c1c(CSC(=N)N)n(C)c2cc(Br)c(OC(C)=O)cc12	i	nt	i	33
O=C(Nc1ccc(C(=O)OC2CCCCC2)cc1)c1ccncc1	i	i	i	i
CCOC(=O)c1nn(-c2cccc(OC)c2)c2nc(Nc3ccccc3)cc(=O)n12	52	i	i	i
COC(=O)N1C(=O)[C@](c2ccccc2)(C2CCCC2)N1C(=O)OC	80	i	i	i
CCC1CCc2c(sc(N)c2C(N)=O)C1 (stereo not drawn)	i	i	i	i
C/C(=N\NC(=O)c1ccc(Cn2cc(Br)cn2)o1)c1ccc(NC(=O)c2ccoc2C)cc1	i	nt	i	nt
COc1ccc([C@H]2Cc3cc(O)cc(O)c3C(=O)O2)cc1O	i	i	i	i
CC(C)=CCc1c(O)ccc2c1OC(c1ccc(O)c(O)c1)CC2=O (stereo not drawn)	54	i	i	i
O=C(CN1CCN(c2ccccc2F)CC1)c1ccc(O)c(O)c1	52.8	i	i	i
CCOC(=O)c1sc2nccc(OC)c2c1N=CNOC	i	i	i	i
CCOC(=O)c1c2ccc(OCC(=O)NN)cc2n2ccccc12	i	i	nt	i
CCN(CC(=O)Nc1c(F)cccc1F)C(=O)c1ccc(C2SCCS2)cc1	i	i	i	62
Cc1oc(=O)cc(OCc2ccccc2)c1C	i	45	i	nt
Cc1nn(-c2ccc(F)cc2)c2nc(N)c(C#N)c(-c3ccc(O)c(O)c3)c12	77	i	i	i
Cc1[nH]c2ccccc2c1/C=N/NC(=O)c1cccs1	56	i	i	i
CC1(C)CC(=O)c2c(oc3cc(O)c(O)cc23)C1	90	i	i	i
COc1ccc(-c2c(-c3ccccc3OC)sc3ccccc23)cc1C=O	i	i	i	i
O=C(N/N=C/c1ccccc1O)c1ccncc1	59	i	i	i
O=C(CSc1nnc(CNC(=O)c2ccccc2)o1)NCc1ccc2c(c1)OCO2	i	i	i	i
SMILES	Cardio protect	GRK2 aptamer HTS	Neddyl block	HDAC3 inh
O=C(COc1cccc(F)c1)Nc1nc(-c2ccccn2)cs1	59	nt	i	nt
COc1cc(/C=C/c2ccc3cccc(O)c3n2)cc(Br)c1OC	80.4	i	i	i
N#Cc1c(Cl)cccc1N1CCCC1	i	i	i	i
C[C@@H](C(=O)Nc1nc(-c2ccccn2)cs1)N1C(=O)C2CCCCC2C1=O (stereo partly drawn)	95	i	i	i
Cc1sc2nc(SCC(=O)N3CCCC3)[nH]c(=O)c2c1C	80	i	i	i
CS(=O)(=O)c1ccc(C(=O)OCC(=O)NC2CCS(=O)(=O)C2)cc1[N+](=O)[O-] (stereo not drawn)	i	i	i	i
O=C(NNC(=S)NC1CC2C=CC1C2)c1cccnc1 (stereo not drawn)	i	i	i	i
Cc1cc(NC(=O)Cc2ccccc2)nc2c1c(=O)oc1ccccc12	i	i	i	i
O=C(N/N=C/c1ccccc1O)c1cc[n+]([O-])cc1	54	i	i	i

Source: PubChem
